Among all 220,000 compounds or so, about 880 (0.4%) were called active. This excerpt belongs to a sample that is enriched for actives. A number with no mark means an inactive call.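 Rule for the calls: active = cell killing above 50% in the first pass at 4 µM, then a duplicate retest at 5 µM averaging 50% or more; inactive = the rest.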
Assay: compounds killing PPC-1 cancer cells with TRAIL present, primary screen, TRAIL potentiator project, ATPLite luminescence, uHTS (AID 1443);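 note: plate controls were cells with TRAIL plus DMSO for no effect and medium-only wells lacking cells for full effect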
Details: PPC-1 cells + TRAIL, ATPLite viability luminescence, hits give high values; at 4 µM unless noted

SMILES | cell killing (% activity)
Cc1noc(/C=C/c2ccco2)c1S(=O)(=O)N1CCC(C(=O)Nc2ccc(Cl)cn2)CC1 | 24.3%
CC(=O)NC1C(Oc2ccc(C)cc2)OC2COC(c3ccco3)OC2C1O (configuration not stated) | 2.4%
COc1ccc(-c2nc(SCC(=O)N3CCOCC3)n[nH]2)cc1 | 4.4%
COc1ccc(-c2noc(-c3ccc(C)cc3)n2)cc1 | 25.4%
COc1cc(SC)ccc1C(=O)NCCOc1ccccc1Cl | 9.8%
O=C(c1ccc(F)cc1)n1cc(C(=S)N2CCOCC2)c2ccccc21 | 21%
CCC(C)Cn1c(O)cc2nn(-c3nc4ccccc4s3)c(=O)c-2c1C (configuration not stated) | 56% [at 5 µM] (active)
O=c1oc(-c2ccccc2NS(=O)(=O)c2ccc(Cl)cc2)nc2ccccc12 | -12.7%
O=C(Nc1ccc(S(=O)(=O)Nc2nccs2)cc1)c1cccc(S(=O)(=O)N2CCOCC2)c1 | 10.1%
Cn1cnc([N+](=O)[O-])c1Sc1n[nH]c(N)n1 | -16.4%
CCN(CC)C(=O)CS(=O)CC(=O)Nc1cc(OCCOC)c(Cl)cc1Cl (configuration not stated) | 3.5%
O=C(c1cn(-c2ccccc2)nc1-c1cc2ccccc2oc1=O)N1CCOCC1 | 28.2%
Cc1csc(SCC(=O)Nc2sccc2C#N)n1 | 10.6%
COc1ccc(CCNCC(O)Cn2ccc3ccccc32)cc1OC (configuration not stated) | -2.7%
O=C(N/N=C/C=C/c1ccco1)c1cccs1 | 24.4%
c1ccc(-c2cn3cccnc3n2)cc1 | 13.7%
Fc1ccccc1Cc1ccc(Cl)nn1 | 22.4%
COc1cccc(/C=C/c2ccc3ccccc3n2)c1OC(C)=O | 70.3% [at 5 µM] (active)
Cc1nc2cc(NC(=O)NC3CC3)ccc2n1C | 14.9%
COC(=O)C(=Nc1ccccc1)/C(C(=O)C(=O)N(C)c1ccccc1)=C(\O)c1ccc(Cl)cc1 | -15.5%
COc1cccc(CC(=O)Nc2ccc(-c3csc(C)n3)cc2)c1 | 2.3%
O=C(Oc1ccc(-c2nc(-c3ccccn3)no2)cc1)c1ccccc1 | 54.2% [at 5 µM] (active)
Cc1nc(-c2ccc(Cl)cc2)sc1C(=O)NN | 59.4% [at 5 µM] (active)

SMILES | cell killing (% activity)
COc1cccc(CNC(=O)CCC2CCCN(C(=O)c3cc(C)[nH]n3)C2)c1 (configuration not stated) | 12.1%
CS(=O)(=O)N(CC(=O)N/N=C/c1ccccn1)c1ccc(Oc2ccccc2)cc1 | 2.8%
Cc1cc(C2=NNC(=Nc3ccc(S(=O)(=O)N4CCOCC4)cc3)SC2)c(C)n1CC1CCCO1 (configuration not stated) | 8.5%
N#C/C(=C\C1=C(N2CCOCC2)C(=C\c2ccccc2)/CC1)C(=O)Nc1ccccc1F | 3.4%
O=C(Oc1ccccc1)c1ccc2nccnc2c1 | 25.8%
CCCCCC(O)c1cccc(OCc2ccc3ccccc3n2)c1 (configuration not stated) | 10.7%
CC1(C)COC(c2cccn2Cc2ccccc2Cl)=N1 | 3.7%
O=C(NN1C(=O)C2C(C1=O)C1C=CC2C12CC2)c1ccccc1Cl (configuration not stated) | 15.1%
O=C(O)COCC(=O)NCc1csc2ccc(Cl)cc12 | 6.2%
Cc1ccc(-c2cn3cc(C)ccc3n2)cc1 | 86.4% [at 5 µM] (active)
CCOC(=O)CSc1nnc(-c2ccc([N+](=O)[O-])cc2)o1 | 7.7%
CCN(CC(=O)Nc1ccc(S(=O)(=O)N2CCCC2)cc1)CC(=O)Nc1cccc(OC)c1 | 6.9%
Cc1nc2cc(NCc3cccs3)ccc2n1C | 1.5%
O=C(Cn1c(=S)nc2ccccn21)N1CCc2ccccc2C1 | -12%
Fc1ccccc1Cn1cnc(NC(=S)NCCc2ccccc2)n1 | 23.7%
Clc1ccc(-c2cc(-c3ccccn3)on2)c(Cl)c1 | 88% [at 5 µM] (active)
COc1cc(/C=N/Nc2nn3cnnc3c3ccccc23)cc(OC)c1OC | 58.2% (active)
Cn1c(=NC(=O)CSCC(=O)N2CCCCC2)sc2ccccc21 | 21.3%
COc1ccc(NC(=O)C2=NNC(=O)CC2)cc1S(=O)(=O)N1CCCCC1 | 2.4%
COC(=O)[C@H](CC(C)C)NC(=O)N1CCCCC1C (some centres not stated) | 8.6%
COc1ccc(-c2cn3ccc(C)cc3n2)cc1 | 89% [at 5 µM] (active)
CCOC(=O)c1c(/N=C/C2C(=O)CC(C)(C)CC2=O)sc(C)c1C | 14.1%
Cc1ccc(-n2[nH]c(C)c(/C=N/NC(=O)c3cccc([N+](=O)[O-])c3)c2=O)cc1C | 60.3% (active)

SMILES | cell killing (% activity)
O=C(O)c1ccc(N/N=C/c2cn(-c3ccccc3)nc2-c2cccs2)cc1 | 79% [at 5 µM] (active)
CS(=O)(=O)Nc1cccc(-c2cn3ccccc3n2)c1 | 4.6%
CC1(C)N=C(c2ccccn2)C(C)(C)N1O | 22.7%
O=C(N/N=C/c1cc([N+](=O)[O-])ccc1O)/C(=C\c1cccs1)NC(=O)c1ccccc1 | 8.1%
CCOc1cc(NC(=O)c2ccccn2)c(OCC)cc1NC(=O)c1ccc(OC)cc1 | 6.2%
COc1ccc(-c2cn3cccnc3n2)cc1 | 13.9%
S=c1[nH]nc(-c2ccco2)n1/N=C/c1ccccc1 | 8%
S=c1[nH]nc(/C=C/c2ccccc2)o1 | -2.3%
O=C(CCN1C(=O)C2C3C=CC(C3)C2C1=O)Oc1ccc2ccccc2c1 (configuration not stated) | 9.1%
O=C(NCCCN1CCN(c2ccc(F)cc2)CC1)Nc1ccc([N+](=O)[O-])cc1 | -6.5%
CC(=O)c1sc(NC(=O)c2cccc3ccccc23)nc1C | 32%
Cc1cc(=O)oc2c(C(=O)c3ccccc3)c(OCC(N)=O)ccc12 | 6.8%
O=c1c2cc(-c3ccccc3)sc2nc2n1N=C(c1cccs1)CS2 | 30.8%
O=C(COC(=O)Cc1ccc(Br)cc1)Nc1c(F)c(F)c(F)c(F)c1F | 17%
CCCCCCCNc1nc(Cl)nc(NCCO)n1 | 17.1%
CCOC(=O)c1nnn2c1nc(N1CCN(c3ccccc3)CC1)c1ccccc12 | 3.6%
COc1cccc(/C=N\NC(=O)C2=NNC(=O)C2C)c1O (configuration not stated) | 24.7%
CN1c2ccccc2-c2nc3ccccc3n2C1c1ccco1 (configuration not stated) | 12%
Cc1ccc(C)n1NC(=O)c1ccc([N+](=O)[O-])cc1 | 11.3%
CC(C)NC(=O)NCCCCCCS(C)=O (configuration not stated) | 20.6%
CC(NC(=O)CCC(=O)N1CCN(S(=O)(=O)c2ccc(Cl)cc2)CC1)c1ccccc1 (configuration not stated) | 16.9%
Cc1cc(C)nc(NC(=O)/C=C/c2ccc(Cl)cc2)n1 | -2.4%
O=C(Nc1nnc(SCc2ccccc2Cl)s1)c1cccc([N+](=O)[O-])c1 | 2.1%

SMILES | cell killing (% activity)
COc1cccc(/C=N/NC(=O)c2cccc([N+](=O)[O-])c2)c1OS(=O)(=O)c1ccc(C)cc1 | -0.7%
Cc1cc(C)c2c(NC(=O)C3CC3)nn(C)c2n1 | 0.3%
O=c1oc2ccccc2cc1-c1cn(-c2ccccc2)c(=S)[nH]1 | 57.2% (active)
O=C(NNC(=O)c1ccc(Cl)cc1Cl)c1cccs1 | 35.4%
Cc1cc(C)c(C)c(S(=O)(=O)N[C@@H](C)C(=O)OC(C)C(=O)NC(N)=O)c1C (some centres not stated) | 18.2%
OCCCNc1nccc(-c2cc(Nc3cccc(Cl)c3)ncn2)n1 | 80.9% (active)
COc1ccc(-c2noc(-c3cccc(OC)c3OC)n2)cc1OC | 18.8%
Nc1nc(NCC2CCCO2)nc(Nc2ccccc2F)c1[N+](=O)[O-] (configuration not stated) | 2.1%
O=C(COC(=O)c1ccc(S(=O)(=O)Nc2ccccc2)cc1)NCC1CCCO1 (configuration not stated) | 14.7%
COc1ccccc1CNC(=O)c1ccc(SC)cc1OC | 16.9%
O=C1CSC(c2ccccc2)N1c1nc(-c2ccc(Cl)cc2Cl)cs1 (configuration not stated) | 27.7%
Cc1cc(NC(=O)CN2CCCC(C)C2)n(-c2nc3ccccc3s2)n1 (configuration not stated) | -3.9%
O=C(CCl)Nc1cccc(CP(=O)(c2ccccc2)c2ccccc2)c1 | -1.1%
CCC(C)N1C(=S)SC(C)(C)C1N(O)C(=O)NC1CCCCC1 (configuration not stated) | 13.9%
Oc1ccc(-c2[nH]ncc2-c2nc3ccccc3s2)c(O)c1 | 14.3%
CCOC(=O)c1cc(C)nc(S(C)(=O)=O)c1C#N | 19.4%
Cc1nc2cc3c(cc2s1)OCO3 | 9%
CC1CC(=S)Nc2ccccc2N1Cc1ccccc1 (configuration not stated) | 16%
Clc1cccc(-c2nc(NCC3CCCO3)c3ccccc3n2)c1 (configuration not stated) | -5.4%
COc1ccc(C(=O)Nc2ccccc2C(=O)N/N=C/c2ccc(O)c(OC)c2)cc1 | 96.7% [at 5 µM] (active)
CNC(=O)NC(=O)C(OC(=O)c1cccc(S(=O)(=O)N2CCCCC2)c1)c1ccccc1 (configuration not stated) | 8.9%
CC12C(=O)N(c3ccccc3)C(=O)C1C(c1ccccc1)N1CCCN12 (configuration not stated) | 8.2%
Cc1n[nH]c(=O)nc1N/N=C/c1cccs1 | 12.1%

SMILES | cell killing (% activity)
CC(=O)c1ccc(NC(=O)C2CC(=O)Nc3nc4ccccc4n32)cc1 (configuration not stated) | 27.4%
Cc1[nH]n(-c2ccccc2)c(=O)c1/C=N/NC(=O)c1ccoc1C | 29.6%
Cc1ccc(C(=O)NNc2ncnc3ccccc23)cc1 | 35.9%
NS(=O)(=O)c1cccnc1Nc1cccc(Cl)c1 | 23%
COc1ccccc1NC(=O)CCSc1nnc(-c2ccc(O)cc2)o1 | -2.2%
O=C(/C=C\c1cn(-c2ccccc2)nc1-c1cccs1)N1CCOCC1 | 5.8%
Brc1ccc2nc(N3CCCC3)sc2c1 | -2.5%
COc1ccc(C2=Nc3cc(C)ccc3OC2)cc1 | 52.1% (active)
COc1ccc(Cl)cc1NC(=O)Cn1nc(-c2ccc(C)cc2)n(C)c1=S | 14.2%
CN(C)/C=C(/C(=O)c1ccc(Cl)c(Cl)c1)c1nnnn1-c1ccccc1 | 10.3%
c1c2c(cc3sc(N4CCCCC4)nc13)OCCO2 | 65.8% (active)
C=C(C)CNC(=S)Nc1ccc(S(=O)(=O)Nc2cnc3ccccc3n2)cc1 | 12.5%
C=CCn1c(C)cc(C2=NNC(=NCC)SC2)c1C | 88.8% [at 5 µM] (active)
COc1ccc(/C=N/Nc2nc3ccccc3o2)cc1OC | 33%
Cc1c(C2=CCN(S(=O)(=O)c3ccc(Cl)cc3)CC2)c2ccccc2n1C | 31.7%
COc1ccc(-c2cn3ccsc3n2)cc1 | 46.2%
NS(=O)(=O)c1ccc(NC(=S)Nc2ccc(Br)c(Cl)c2)cc1 | 12%
COc1ccc(-c2nc(-c3ccccc3)no2)c(OC)c1 | 68% [at 5 µM] (active)
CCOC(=O)c1c(C)[nH]c(=S)c(C#N)c1-c1ccccc1 | 18.1%
O=c1cnnc(Nc2ccccc2)[nH]1 | 30.6%

From PubChem BioAssay AID1443 (Sanford-Burnham Center for Chemical Genomics, 2008)
